Measured values taken from PubChem BioAssay (NCATS).
Inconclusive results are not listed. A call without a number means that no potency is given here. Active and inactive are the calls of the source. Calls come from the whole dose curve; as a rule, active = well fitted cell-killing curve with a large enough effect; inconclusive = small, poorly fitted or top-dose-only effect, or effect the other way; inactive = flat fitted curve, though single readings scatter.

What follows are molecules tested on Hek293T (assay: Primary qHTS to identify gynecologic anti-cancer compounds using libraries of approved drugs and bioactive compounds (AID 1345084; note: nearly all actives have a fitted effect of over 55% in size)). Details: Gynecologic cancer cell panel viability, ATPlite luminescence, 48 h, control line for the selectivity index; series mostly up to 57.5 µM.
Procedure, shortened: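 48 h compound exposure at 37 C, 5% CO2; five-point qHTS. ATPlite luminescence readout of cell ATP.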

SMILES | Potency | activity change, negative = cytotoxicity
COC(=O)C1=CO[C@@H](O[C@@H]2O[C@H](CO[C@@H]3O[C@H](CO)[C@@H](O)[C@H](O)[C@H]3O)[C@@H](O)[C@H](O)[C@H]2O)[C@@H]2C(CO)=CC[C@H]12 | inactive | –
CSCC1OC(n2cnc3c(=O)[nH]cnc32)C(O)C1O (centres undefined) | inactive | –
COc1cc(C)c(C(=O)OC2C(C)OC(OC3CCC(C)C4C3C=C(C)C3/C(C)=C\CC/C(C)=C/C5(C)C=C(C(=O)O)C(C)CC56OC(=O)/C(=C(\O)C34C)C6=O)C(O)C2O)c(OC)c1 (centres undefined) | – | 6.05% [at 11.6 µM] (inactive)
OC[C@H]1O[C@@H](OCc2ccccc2)[C@H](O[C@@H]2OC[C@@H](O)[C@H](O)[C@H]2O)[C@@H](O)[C@@H]1O | inactive | –
Nc1ccc(-n2nc(C(F)(F)F)cc2C(F)(F)F)cc1 | inactive | –
Oc1ccc(CC2NCCc3cc(O)c(O)cc32)cc1 (centres undefined) | inactive | –
NCCCCN(Cc1nc2ccccc2[nH]1)[C@H]1CCCc2cccnc21 | inactive | –
C/C(=C\C1CCC(C)C2CCC3(C)OC123)C(=O)O (centres undefined) | inactive | –
CC1=C2C3OC(=O)C(C)C3(O)CCC2(C)CCC1 (centres undefined) | inactive | –
O=C(N[C@H](Cc1ccccc1)C(=O)O)c1sc2cc(F)ccc2c1Cl | inactive | –
CC(=O)c1ccc(O[C@@H]2O[C@H](CO[C@@H]3OC[C@@H](O)[C@H](O)[C@H]3O)[C@@H](O)[C@H](O)[C@H]2O)cc1 | inactive | –
C=C1C[C@H](O)[C@@H](O)[C@@]2(C)C1[C@@H](O)[C@H]1OC(=O)C3[C@@H](C)[C@@H](O)[C@H](O)C2[C@]31C (some centres undefined) | inactive | –
CCCC/C=C\CCCCCc1cc(=O)c2ccccc2n1C | inactive | –
Cn1cc(Nc2cnccc2C(=O)O)c2cccnc21 | inactive | –
C[C@H]1[C@H](C)C[C@@H](C(=O)O)C2CC[C@]3(C)C(=CC[C@@H]4[C@@]5(C)CC[C@H](O)C(C)(C)[C@@H]5CC[C@]43C)[C@@H]21 (some centres undefined) | inactive | –
C=CC(C)(O)CC/C=C(\C)C(=O)O[C@@H]1[C@@H](O)[C@H](OC(C)(C=C)CC/C=C(\C)C(=O)O)O[C@H](CO)[C@H]1OC(=O)/C(C)=C/CCC(C)(O)C=C (some centres undefined) | inactive | –
CC1(C)CC[C@]2(C(=O)O[C@@H]3O[C@H](CO)[C@@H](O)[C@H](O)[C@H]3O)CC[C@]3(C)C(=CCC4[C@@]5(C)CC[C@H](O[C@@H]6O[C@H](C(=O)O)[C@@H](O)[C@H](O)[C@H]6OC6OC(CO)C(O)C(O)C6O)C(C)(C)C5CC[C@]43C)[C@@H]2C1 (some centres undefined) | – | 25.2% [at 11.6 µM] (inactive)
COc1cccc(C)c1C(=O)O[C@@H]1C[C@H](O[C@H]2[C@H](O)C[C@H](O[C@@H]3CCC[C@H]4[C@H]3C=C[C@@H]3CCCC/C=C/[C@H]5C=C(C(=O)O)[C@@H](C)C[C@@]56OC(=O)C(=C6O)OC(=O)[C@@]34C)O[C@@H]2C)O[C@H](C)[C@H]1O | – | 3.45% [at 11.6 µM] (inactive)
CC(C)CC(=O)OC[C@@]1(O)C[C@@]23CC[C@H]4[C@@](C)(CCC[C@@]4(C)C(=O)O)[C@@H]2CC[C@@H]1C3 | inactive | –
C=C[C@H]1[C@H](O[C@@H]2O[C@H](CO)[C@@H](O)[C@H](O)[C@H]2O)OC=C(C(=O)OC)[C@H]1CC=O | inactive | –
C=C1C(=O)OC2CC(COC(=O)C(C)C)=C(C(C)CCCOC(C)=O)[C@@H](OC(C)=O)C12 (some centres undefined) | inactive | –
CC1=C2C(=O)C=C(CO[C@@H]3O[C@H](CO)[C@@H](O)[C@H](O)[C@H]3O)[C@@H]2[C@H]2OC(=O)[C@H](C)[C@@H]2[C@@H](O)C1 | inactive | –
C=C1C(=O)O[C@@H]2CC(C)=C([C@@H](C)CCCOC(C)=O)[C@@H](O)[C@H]12 | inactive | –
CC1=COC(OC2OC(CO)C(O)C(O)C2O)C2C(CO)CC(OC(=O)/C=C/c3ccc(O)cc3)C12 (centres undefined) | inactive | –
COc1cccc(OC)c1-c1ccc(C[C@H](NC(=O)c2c(Cl)cccc2Cl)C(=O)O)cc1 | inactive | –
C/C=C/C(=O)OC1/C=C/C(O)C(OC(C)=O)CCC(=O)OC1C (centres undefined) | inactive | –
CC1(C)[C@H]2C[C@H](C/C=C\CCCC(=O)O)[C@@H](NC(=O)c3csc4ccc(O)cc34)[C@@H]1C2 | inactive | –
CC(=O)/C=C/C1C(C)CC(O[C@@H]2O[C@H](CO)[C@@H](O)[C@H](O)[C@H]2O)CC1(C)C (some centres undefined) | inactive | –
COC(=O)c1ccccc1O[C@@H]1O[C@H](CO[C@@H]2OC[C@@H](O)[C@H](O)[C@H]2O)[C@@H](O)[C@H](O)[C@H]1O | inactive | –
